Only some compounds are listed: those with a hit (about 0.98% of all), similar ones and a draw of the others.
C-LANA FP: KSHV C-LANA DNA binding inhibition; hit rate 0.078% among 340,000; inhibition, % at 9 µM; AID 504423; MBP-C-LANA/FAM-LBS DNA binding, fluorescence polarization;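 active means highest replicate inhibition at or above 60% at 9 µM, even if other replicates fall short; inactive means all replicates below 60% inhibition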
cardiac RTF act: increases calcium sensitivity of human cardiac regulated thin filaments. activation, % at 7.2 µM. AID 493008. P19429+P45379. hit rate 0.24% among 340,000. IANBD-labeled TnC RTF fluorescence at EC20 calcium; 0% EC20 calcium, 100% full calcium;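 active means activation above the mean over all tested compounds plus 3 SD, cut at about 30% in these data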;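 further: rise in fluorescence read as greater calcium sensitivity of cardiac thin filaments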
Keap1-Nrf2 PPI: Keap1-Nrf2 (human) interaction inhibition; hit rate 0.15% among 340,000; Keap1 Kelch-Nrf2 peptide fluorescence polarization, 1536-well; inhibition, % at 9.4 µM; AID 504523; Q14145; in the data active means inhibition above about 12%;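 further: human Keap1 Kelch domain with fluorescein labeled Nrf2 9mer peptide probe; higher means more block of Keap1 binding to Nrf2 peptide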
Target sequence (Q14145 whole entry, looked up, the tested form may be a part): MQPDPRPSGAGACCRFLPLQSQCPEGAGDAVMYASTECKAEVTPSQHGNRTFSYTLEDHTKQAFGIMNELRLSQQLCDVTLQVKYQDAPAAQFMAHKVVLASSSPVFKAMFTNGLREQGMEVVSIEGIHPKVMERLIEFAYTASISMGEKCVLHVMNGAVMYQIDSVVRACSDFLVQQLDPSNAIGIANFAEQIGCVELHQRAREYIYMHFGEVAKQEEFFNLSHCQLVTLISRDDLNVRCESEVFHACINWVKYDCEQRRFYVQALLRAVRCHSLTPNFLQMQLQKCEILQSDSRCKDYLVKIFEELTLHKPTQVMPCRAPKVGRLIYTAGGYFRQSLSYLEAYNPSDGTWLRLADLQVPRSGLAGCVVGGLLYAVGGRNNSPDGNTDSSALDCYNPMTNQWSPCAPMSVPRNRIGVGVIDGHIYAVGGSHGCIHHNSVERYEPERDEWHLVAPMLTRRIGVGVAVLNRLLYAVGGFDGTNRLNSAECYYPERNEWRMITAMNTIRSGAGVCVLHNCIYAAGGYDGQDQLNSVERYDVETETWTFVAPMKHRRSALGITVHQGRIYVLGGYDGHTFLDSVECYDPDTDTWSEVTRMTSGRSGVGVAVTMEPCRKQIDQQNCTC
LANA-H2A inh: blocks KSHV LANA binding to histone H2A/H2B | AID 2629 | inhibition, % (no concentration beside the values) | hit rate 0.6% among 320,000 | cell-free LANA-H2A/H2B peptide, fluorescence polarization | Q9QR71; in the data active means inhibition mostly above about 10%, no sharp cut-off; inactive means mostly below about 6.7%
Cardiac RTF inh: cardiac RTF calcium desensitization | P19429+P45379 | IANBD-labeled cardiac RTF, Ca2+ fluorescence | inhibition, % at 7.15 µM | hit rate 0.12% among 340,000 | AID 493244;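 active means inhibition above the mean inhibition of all tested compounds plus 3 SD, cut at about 17% in these data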;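 further: assay run at fixed EC70 calcium of 1.6 mM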
Of the large screens only hits and unclear results are named; the others gave an inactive call; ! = not confirmed by another sample.

COC(=O)c1ccccc1NC(=O)CSc1n[nH]c(-c2ccco2)n1	none
O=[n+]1c2c(n([O-])c3cc(F)c(N4CCCC4)cc31)CCCC2	cardiac RTF act 79
COc1ccc(C(C)=O)cc1COC(=O)C(CO)NS(=O)(=O)c1ccc(Br)cc1 (stereo not given)	none
O=C([C@H](Cc1ccccc1)NS(=O)(=O)c1ccc(Cl)cc1)N1CC[C@@]2(O)CCCC[C@H]2C1	none
CNC(=O)c1c(NC(=O)c2ccco2)sc2c1CCC2	LANA-H2A inh 83
COc1ccc(OCCN2CCN(C(=O)c3ccc(OC(F)F)c(OC)c3)CC2)cc1	none
CC1CCC2(CC1)NC(=O)N(CC(=O)Nc1ccc(F)cc1)C2=O (stereo not given)	LANA-H2A inh 38
O=C(COc1ccc([N+](=O)[O-])cc1)Nc1ccc(N2CCN(C(=O)c3ccco3)CC2)cc1	LANA-H2A inh 28
O=C1CCC(=O)c2ccc3c4c(ccc1c24)CC3	none (no result: LANA-H2A inh)
CCOc1ccc(CCNC(=O)c2ccc3ccccc3n2)cc1OCC	none
CS(=O)(=O)N(CC(=O)NCc1ccncc1)c1cc(Cl)cc(Cl)c1	none
CC1CCc2onc(C(=O)NCc3ccco3)c2C1 (stereo not given)	LANA-H2A inh active
CC1CN(C(C)C)C(=S)N(c2ccccc2)C1=O (stereo not given)	none (no result: LANA-H2A inh)
C=CCn1c(SCc2ccc(C(=O)NCCO)cc2)nc2sc(C)c(C)c2c1=O	LANA-H2A inh 22.7
Cn1c(=O)c(NC2CCCCC2)c2c3c(cccc31)C(=O)c1ccccc1-2	cardiac RTF act 369, Keap1-Nrf2 PPI 53 (no result: LANA-H2A inh)
CCOC(=O)c1cccc(NC(=O)c2cccnc2)c1	none
O=C1N=c2ccccc2=C1c1[nH]c(=S)[nH]c1O	LANA-H2A inh 12
Cc1ccc(CNc2ccc3c(c2)OCO3)cc1	cardiac RTF act 39
CN(C(=O)c1ccccc1C(=O)OCC(=O)c1ccccc1)c1ccccc1	LANA-H2A inh 30
COc1ccc(-n2c(O)c(C=Nc3ccccc3)c3ccccc3c2=O)cc1	none
COC(=O)Cn1c(=O)c(=O)n(CC(=O)OC)c2ccccc21	none
CCN1/C(=C\c2ccc3cc(C)ccc3[n+]2CC)Sc2cc(C)c(C)cc21	cardiac RTF act 58 (no result: LANA-H2A inh)
O=C(c1cccc(F)c1)N1CCC(c2nc3ccccc3s2)CC1	none
CCOC(=O)C1=NOC(COc2ccccc2C=O)C1 (stereo not given)	none
COc1ccc(-c2cc(=O)oc3cc(OCC(=O)NCCN4CCOCC4)ccc23)cc1	LANA-H2A inh 16
O=C(O)CC(O)(CC(=O)O)C(=O)O	none
CCCCC(CC)COC(=O)C(C#N)=C(c1ccccc1)c1ccccc1 (stereo not given)	LANA-H2A inh 15
CCCC(C)c1nnc(NC(=O)CS(=O)(=O)Cc2ccccc2)s1 (stereo not given)	LANA-H2A inh 30
Cn1cccc1CC(=O)NNC(=O)Nc1ccc(Cl)cc1	LANA-H2A inh 75.5
O=C(CCCCCCCC(=O)N1CCCCCC1)N1CCCCCC1	none (no result: LANA-H2A inh)
CN(CC(=O)OCC(=O)NCc1ccccc1)S(=O)(=O)c1ccc(Cl)cc1	none
COc1cc(CNCCc2ccccc2)ccc1OCC(=O)NC(C)(C)C	none
COc1ccc2c(n1)Sc1nc3ccccc3nc1N2	cardiac RTF act 30
O=C(NCC(=O)N1CCCCCCC1)c1ccc(Br)o1	none
Cc1cc(C)cc(NC(=S)N2CCN(c3ncccn3)CC2)c1	LANA-H2A inh 21
O=C(CN1CCCCCC1)N/N=C/c1cccs1	none
C(=C\c1ccc2ccccc2n1)/c1ccccc1	none
Cc1cc(NC(=O)CCC(=O)N(c2ccccc2)C(C)C(=O)NC2CCCC2)no1 (stereo not given)	none
O=C(Nc1ccc(NC(=O)c2ccco2)c(Cl)c1)c1ccccc1	LANA-H2A inh 21.4
COc1ccc(OC)c(/C=C2\NC(=O)NC2=O)c1	none
O=C1CCCC(O)=C1C(C#Cc1ccccc1)C1=C(O)CCCC1=O	none
C=CCn1c(SCC(=O)N2c3ccccc3Sc3ccccc32)nnc1-c1ccco1	LANA-H2A inh 23
Cc1nc2c(=O)[nH]c(=S)[nH]c2[nH]c1=O	C-LANA FP 103, Keap1-Nrf2 PPI inconclusive (no result: LANA-H2A inh)
O=C(CCCN1C(=O)/C(=C\c2cccc(Br)c2)SC1=S)Nc1cccnc1	LANA-H2A inh 18.6
C[n+]1cc(C(=O)N2CCCCC2)ccc1/C=C/c1c[nH]c2ccccc12	cardiac RTF act 143
O=C(CCCN1C(=O)/C(=C/c2ccco2)SC1=S)Nc1cccc(C(=O)O)c1	none
Nc1ccc(-c2c3ccc(=O)cc-3oc3cc(O)ccc23)c(C(=O)O)c1	C-LANA FP 171, cardiac RTF act active, LANA-H2A inh 65
COc1ccc(C(CNC(=O)c2ccc(NS(=O)(=O)c3cccc([N+](=O)[O-])c3)cc2)N2CCOCC2)cc1 (stereo not given)	none
CC(=O)Nc1ccccc1C(=O)C(=O)Nc1ccccc1	LANA-H2A inh 4.6
CC(=O)Nc1cccc(C(=O)/C=C/c2ccc(/C=C/C(=O)c3cccc(NC(C)=O)c3)cc2)c1	none (no result: C-LANA FP, cardiac RTF act, Keap1-Nrf2 PPI, Cardiac RTF inh)
CCOc1cc2c3c(c1)C(C)=CC(C)(C)N3C(=O)C2=O	LANA-H2A inh 13.3
Cc1ccc(CCN2CC(C(=O)NC3CCCCC3)CC2=O)cc1 (stereo not given)	LANA-H2A inh 22
CSc1nc2ccc(NC(=O)NC(=O)c3c(F)cccc3F)cc2s1	none
O=C(NCCN1CCOCC1)c1cc(-c2ccc(F)cc2)on1	LANA-H2A inh 182
Cc1ccc([N+](=O)[O-])cc1S(=O)(=O)Nc1ccc(C(=O)N2CCN(C(=O)c3ccco3)CC2)cc1	LANA-H2A inh 16
Cc1ccc(S(=O)(=O)Oc2ccccc2/C=N/N=C(N)N)cc1	LANA-H2A inh 38
COc1ccccc1C(=O)N1[C@@H](C(C)C)COc2cc(Br)ccc2S1(=O)=O	none (no result: LANA-H2A inh)
O=C(c1ccco1)N1N=C(c2ccco2)CC1c1ccc(Cl)cc1Cl (stereo not given)	LANA-H2A inh active
COc1ccc(NC(=O)CN(C)C(=O)C(Sc2ccccc2)c2ccccc2)cc1 (stereo not given)	LANA-H2A inh 60.0
CCNc1nc(N)nc(Oc2ccc(OCCOc3ccc(Cl)cc3Cl)nn2)n1	none
Cc1ccc(N(C(=O)CCC(=O)Nc2ccccn2)C(C(=O)NC(C)C)c2ccc(F)cc2)cc1 (stereo not given)	LANA-H2A inh 18
CC(=O)c1cccc(NC(=O)COC(=O)CCc2ccc(S(=O)(=O)N3CCOCC3)cc2)c1	none
Cc1cc(N2CC(C)OC(C)C2)nc(C(C)C)n1 (stereo not given)	LANA-H2A inh active
CCCCc1cc(=O)oc2cc(OCC(=O)NCCN3CCOCC3)ccc12	LANA-H2A inh 15
CN(C)c1ccc(/C=N/N(CCO)C2=NS(=O)(=O)c3ccccc32)cc1	cardiac RTF act 316
COc1ccc(S(=O)(=O)NCC(c2cccnc2)N2CCN(Cc3ccccc3)CC2)cc1 (stereo not given)	none
COc1ccccc1CC(=O)N(Cc1ccccc1)c1ccc(C)cc1	LANA-H2A inh 22
O=C1S/C(=C\c2ccc(N3CCOCC3)o2)C(=O)N1c1ccccc1	cardiac RTF act 45

Assay outcomes (PubChem)
